For orientation: inhibition means the drop in the measured response relative to a control, in per cent.

In ChEMBL document CHEMBL1961873, “Compounds: GSK PKIS; Assays: Nanosyn kinase panel” (2012) one finds inhibition data, which are given here for seven compounds.

Test [1] deals with Dual specificity protein kinase CLK3 (Homo sapiens) (UniProt P49761). The following applies: at 1 µM.
In test [2] the target is Dual specificity tyrosine-phosphorylation-regulated kinase 1A (Homo sapiens) (UniProt Q13627). The following applies: at 0.1 µM.
Test [3] has the same target. The following applies: at 1 µM.
Test [4] concerns the target Dual specificity tyrosine-phosphorylation-regulated kinase 1B (Homo sapiens) (UniProt Q9Y463). As to conditions: at 0.1 µM.
The target is the same in test [5]. As to conditions: at 1 µM.
Test [6] has as its target T1, Dual specificity tyrosine-phosphorylation-regulated kinase 2 (Homo sapiens) (UniProt Q92630).
T1 sequence (whole entry): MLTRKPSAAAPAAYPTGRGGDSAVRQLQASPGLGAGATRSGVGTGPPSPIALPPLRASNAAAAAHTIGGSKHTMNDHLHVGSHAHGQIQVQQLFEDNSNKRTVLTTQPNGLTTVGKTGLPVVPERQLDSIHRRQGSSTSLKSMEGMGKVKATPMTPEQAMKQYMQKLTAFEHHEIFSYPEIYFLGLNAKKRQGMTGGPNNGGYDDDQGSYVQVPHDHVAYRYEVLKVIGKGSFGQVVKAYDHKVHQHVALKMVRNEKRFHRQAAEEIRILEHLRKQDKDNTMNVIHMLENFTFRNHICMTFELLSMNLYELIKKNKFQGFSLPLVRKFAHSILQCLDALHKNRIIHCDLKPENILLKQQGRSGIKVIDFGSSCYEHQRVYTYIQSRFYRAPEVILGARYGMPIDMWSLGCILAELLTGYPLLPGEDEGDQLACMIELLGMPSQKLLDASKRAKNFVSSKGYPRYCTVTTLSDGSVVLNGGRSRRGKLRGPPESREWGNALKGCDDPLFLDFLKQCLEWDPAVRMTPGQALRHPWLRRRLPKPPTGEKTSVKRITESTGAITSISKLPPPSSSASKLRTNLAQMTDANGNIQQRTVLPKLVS
The following applies: at 0.1 µM.

The target in test [7] is T1, Dual specificity tyrosine-phosphorylation-regulated kinase 2 (Homo sapiens). The following applies: at 1 µM.
Test [8] concerns the target Glycogen synthase kinase-3 alpha (Homo sapiens) (UniProt P49840). As to conditions: at 0.1 µM.
The target is the same in test [9]. The following applies: at 1 µM.
For test [10], the target named is Glycogen synthase kinase-3 beta (Homo sapiens) (UniProt P49841). The following applies: at 0.1 µM.
Test [11] shares this target. As to conditions: at 1 µM.
Test [12] deals with Homeodomain-interacting protein kinase 1 (Homo sapiens) (UniProt Q86Z02). The following applies: at 0.1 µM.
Test [13] has the same target. As to conditions: at 1 µM.
In test [14] the target is T2, Homeodomain-interacting protein kinase 4 (Homo sapiens) (UniProt Q8NE63).
T2 sequence (whole entry): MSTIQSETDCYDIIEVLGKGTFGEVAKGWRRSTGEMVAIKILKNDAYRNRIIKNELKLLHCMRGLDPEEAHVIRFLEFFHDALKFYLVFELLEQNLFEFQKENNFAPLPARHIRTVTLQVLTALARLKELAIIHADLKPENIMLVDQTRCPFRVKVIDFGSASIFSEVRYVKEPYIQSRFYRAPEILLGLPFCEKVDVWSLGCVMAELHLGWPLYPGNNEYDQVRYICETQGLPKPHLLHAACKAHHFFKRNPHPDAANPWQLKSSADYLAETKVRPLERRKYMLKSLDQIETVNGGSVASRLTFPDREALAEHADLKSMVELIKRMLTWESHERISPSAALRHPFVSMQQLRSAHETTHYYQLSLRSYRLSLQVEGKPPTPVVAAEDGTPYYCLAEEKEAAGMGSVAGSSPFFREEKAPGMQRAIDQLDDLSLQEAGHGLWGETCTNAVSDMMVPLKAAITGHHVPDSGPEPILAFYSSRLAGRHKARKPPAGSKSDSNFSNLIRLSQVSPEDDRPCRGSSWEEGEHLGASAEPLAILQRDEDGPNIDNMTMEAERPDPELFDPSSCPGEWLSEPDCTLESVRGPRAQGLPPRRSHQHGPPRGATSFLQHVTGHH
The following applies: at 0.1 µM.

In test [15] the target is T2, Homeodomain-interacting protein kinase 4 (Homo sapiens). As to conditions: at 1 µM.
The target of test [16] is Mitogen-activated protein kinase 9 (Homo sapiens) (UniProt P45984). As to conditions: at 0.1 µM.
Test [17] shares this target. The following applies: at 1 µM.
Test [18] has as its target Mitogen-activated protein kinase 1 (Homo sapiens) (UniProt P28482). The following applies: at 0.1 µM.
Test [19] has the same target. As to conditions: at 1 µM.
The target in test [20] is Mitogen-activated protein kinase 3 (Homo sapiens) (UniProt P27361). The following applies: at 0.1 µM.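 Further: each value is a mean inhibition figure.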
Chain of Mitogen-activated protein kinase 3 (Homo sapiens) (P27361 whole entry): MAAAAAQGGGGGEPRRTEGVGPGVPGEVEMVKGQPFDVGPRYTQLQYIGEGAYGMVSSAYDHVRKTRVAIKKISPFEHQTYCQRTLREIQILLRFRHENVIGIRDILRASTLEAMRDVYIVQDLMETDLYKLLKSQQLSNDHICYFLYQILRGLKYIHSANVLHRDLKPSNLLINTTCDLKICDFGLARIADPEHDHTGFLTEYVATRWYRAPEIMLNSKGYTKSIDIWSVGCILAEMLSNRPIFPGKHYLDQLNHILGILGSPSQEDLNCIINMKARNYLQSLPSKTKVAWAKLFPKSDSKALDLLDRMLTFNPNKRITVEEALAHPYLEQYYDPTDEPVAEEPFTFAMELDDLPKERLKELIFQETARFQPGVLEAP

Chain of Mitogen-activated protein kinase 9 (Homo sapiens) (P45984 whole entry, looked up): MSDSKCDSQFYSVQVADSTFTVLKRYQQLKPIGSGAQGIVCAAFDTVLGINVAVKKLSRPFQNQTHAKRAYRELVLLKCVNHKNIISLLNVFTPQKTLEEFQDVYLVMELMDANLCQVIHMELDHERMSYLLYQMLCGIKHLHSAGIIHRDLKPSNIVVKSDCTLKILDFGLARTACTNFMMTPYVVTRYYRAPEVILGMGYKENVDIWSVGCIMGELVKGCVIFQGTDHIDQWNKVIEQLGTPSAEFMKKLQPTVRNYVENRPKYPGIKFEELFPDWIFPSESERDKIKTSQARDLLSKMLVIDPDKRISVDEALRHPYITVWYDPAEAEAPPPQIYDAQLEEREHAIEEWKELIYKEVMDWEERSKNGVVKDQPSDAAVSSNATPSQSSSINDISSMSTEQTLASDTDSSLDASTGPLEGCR
Chain of Glycogen synthase kinase-3 beta (Homo sapiens) (P49841 whole entry, looked up): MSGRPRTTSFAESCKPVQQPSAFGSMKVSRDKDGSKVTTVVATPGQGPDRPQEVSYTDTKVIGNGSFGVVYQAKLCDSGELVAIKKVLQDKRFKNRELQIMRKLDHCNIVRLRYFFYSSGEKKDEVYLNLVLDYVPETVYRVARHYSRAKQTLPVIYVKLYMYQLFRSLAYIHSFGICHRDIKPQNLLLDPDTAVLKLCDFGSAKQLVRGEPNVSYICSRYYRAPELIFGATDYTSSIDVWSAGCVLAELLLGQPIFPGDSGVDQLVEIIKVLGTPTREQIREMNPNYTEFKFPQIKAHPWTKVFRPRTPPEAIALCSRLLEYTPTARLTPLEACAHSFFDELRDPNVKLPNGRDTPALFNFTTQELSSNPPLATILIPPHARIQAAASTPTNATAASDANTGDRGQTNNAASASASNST
Chain of Homeodomain-interacting protein kinase 1 (Homo sapiens) (Q86Z02 whole entry, looked up): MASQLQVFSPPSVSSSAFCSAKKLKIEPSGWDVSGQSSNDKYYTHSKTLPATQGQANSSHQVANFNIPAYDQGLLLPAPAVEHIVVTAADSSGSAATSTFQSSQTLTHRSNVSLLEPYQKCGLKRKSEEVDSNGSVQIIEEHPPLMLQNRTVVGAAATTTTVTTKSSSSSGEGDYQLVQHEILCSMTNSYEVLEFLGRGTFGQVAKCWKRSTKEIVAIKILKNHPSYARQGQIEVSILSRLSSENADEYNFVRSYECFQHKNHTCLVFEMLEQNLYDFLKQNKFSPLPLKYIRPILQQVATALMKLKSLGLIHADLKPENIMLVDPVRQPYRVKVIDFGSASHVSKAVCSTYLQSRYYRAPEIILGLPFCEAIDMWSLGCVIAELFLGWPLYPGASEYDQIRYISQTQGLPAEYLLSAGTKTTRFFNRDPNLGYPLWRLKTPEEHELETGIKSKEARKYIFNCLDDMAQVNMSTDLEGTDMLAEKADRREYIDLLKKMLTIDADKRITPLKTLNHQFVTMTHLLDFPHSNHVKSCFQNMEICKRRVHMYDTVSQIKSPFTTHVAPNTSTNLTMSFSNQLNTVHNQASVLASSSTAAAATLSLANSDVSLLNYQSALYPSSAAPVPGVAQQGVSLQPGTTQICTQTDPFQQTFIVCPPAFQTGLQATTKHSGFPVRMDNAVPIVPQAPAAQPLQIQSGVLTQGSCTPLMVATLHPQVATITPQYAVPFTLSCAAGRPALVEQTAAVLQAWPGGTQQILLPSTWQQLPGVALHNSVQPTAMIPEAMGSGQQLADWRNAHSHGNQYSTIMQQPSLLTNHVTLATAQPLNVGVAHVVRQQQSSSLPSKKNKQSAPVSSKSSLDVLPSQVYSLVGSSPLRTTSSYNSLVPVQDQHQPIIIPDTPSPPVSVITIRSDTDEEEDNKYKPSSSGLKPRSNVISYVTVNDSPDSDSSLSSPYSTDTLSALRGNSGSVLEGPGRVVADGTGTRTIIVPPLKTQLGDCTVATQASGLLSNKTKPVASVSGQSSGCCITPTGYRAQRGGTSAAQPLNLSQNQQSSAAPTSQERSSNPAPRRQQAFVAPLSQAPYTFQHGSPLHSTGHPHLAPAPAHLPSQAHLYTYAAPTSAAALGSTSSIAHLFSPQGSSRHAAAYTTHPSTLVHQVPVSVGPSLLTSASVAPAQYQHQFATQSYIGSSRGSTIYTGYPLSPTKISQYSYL
Chain of Glycogen synthase kinase-3 alpha (Homo sapiens) (P49840 2-483 limits assumed): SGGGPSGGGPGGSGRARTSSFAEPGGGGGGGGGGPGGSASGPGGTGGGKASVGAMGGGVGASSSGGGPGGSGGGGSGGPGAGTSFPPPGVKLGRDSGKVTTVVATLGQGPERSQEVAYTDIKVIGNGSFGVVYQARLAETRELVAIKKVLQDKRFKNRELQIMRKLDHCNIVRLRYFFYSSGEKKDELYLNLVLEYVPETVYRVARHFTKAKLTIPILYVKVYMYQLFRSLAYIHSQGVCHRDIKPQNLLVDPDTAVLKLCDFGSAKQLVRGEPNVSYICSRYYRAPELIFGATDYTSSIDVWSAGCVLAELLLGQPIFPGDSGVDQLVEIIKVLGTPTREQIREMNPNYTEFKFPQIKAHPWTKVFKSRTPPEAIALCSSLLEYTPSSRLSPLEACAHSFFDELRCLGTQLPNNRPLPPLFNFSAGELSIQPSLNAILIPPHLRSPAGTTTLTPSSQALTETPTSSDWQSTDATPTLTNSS
Chain of Dual specificity protein kinase CLK3 (Homo sapiens) (P49761 whole entry, looked up): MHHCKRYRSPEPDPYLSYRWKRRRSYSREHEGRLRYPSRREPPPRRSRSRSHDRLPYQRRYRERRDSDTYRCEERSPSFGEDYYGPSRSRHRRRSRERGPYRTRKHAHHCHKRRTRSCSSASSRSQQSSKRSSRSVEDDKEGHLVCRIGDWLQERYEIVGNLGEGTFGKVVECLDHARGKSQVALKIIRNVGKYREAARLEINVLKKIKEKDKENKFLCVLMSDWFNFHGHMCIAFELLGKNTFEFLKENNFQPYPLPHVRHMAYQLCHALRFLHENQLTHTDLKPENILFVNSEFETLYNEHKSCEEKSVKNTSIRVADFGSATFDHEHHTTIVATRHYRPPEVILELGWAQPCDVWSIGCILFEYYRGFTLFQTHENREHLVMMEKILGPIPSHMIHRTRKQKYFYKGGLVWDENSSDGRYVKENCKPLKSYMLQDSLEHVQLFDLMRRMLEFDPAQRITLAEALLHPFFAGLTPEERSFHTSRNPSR
Chain of Mitogen-activated protein kinase 1 (Homo sapiens) (P28482 whole entry): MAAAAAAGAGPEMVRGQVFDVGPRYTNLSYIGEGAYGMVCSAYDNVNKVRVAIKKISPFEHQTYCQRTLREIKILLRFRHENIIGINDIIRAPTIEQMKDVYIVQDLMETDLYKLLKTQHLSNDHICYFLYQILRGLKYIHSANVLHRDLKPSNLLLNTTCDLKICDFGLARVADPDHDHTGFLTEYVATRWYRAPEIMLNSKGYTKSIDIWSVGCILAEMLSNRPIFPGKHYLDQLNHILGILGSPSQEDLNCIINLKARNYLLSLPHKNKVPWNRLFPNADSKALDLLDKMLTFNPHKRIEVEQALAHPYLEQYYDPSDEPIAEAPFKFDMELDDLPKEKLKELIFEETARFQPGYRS
Chain of Dual specificity tyrosine-phosphorylation-regulated kinase 1B (Homo sapiens) (Q9Y463 whole entry, looked up): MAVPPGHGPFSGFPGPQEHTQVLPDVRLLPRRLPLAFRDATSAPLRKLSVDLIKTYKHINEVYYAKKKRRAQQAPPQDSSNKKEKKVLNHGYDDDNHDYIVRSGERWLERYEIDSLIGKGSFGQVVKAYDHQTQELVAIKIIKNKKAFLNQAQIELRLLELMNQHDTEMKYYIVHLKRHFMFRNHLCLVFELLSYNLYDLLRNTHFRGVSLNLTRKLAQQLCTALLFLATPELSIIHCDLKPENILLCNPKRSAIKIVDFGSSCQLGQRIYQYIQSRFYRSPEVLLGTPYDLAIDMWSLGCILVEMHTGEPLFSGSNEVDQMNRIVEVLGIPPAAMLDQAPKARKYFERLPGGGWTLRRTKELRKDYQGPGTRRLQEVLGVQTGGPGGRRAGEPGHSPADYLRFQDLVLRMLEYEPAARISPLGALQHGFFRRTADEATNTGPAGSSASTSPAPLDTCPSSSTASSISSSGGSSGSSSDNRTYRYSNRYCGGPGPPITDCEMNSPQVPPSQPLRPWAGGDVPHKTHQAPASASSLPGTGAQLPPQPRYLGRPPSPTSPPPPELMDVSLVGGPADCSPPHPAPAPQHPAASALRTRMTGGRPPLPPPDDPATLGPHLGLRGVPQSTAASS

On to `CCn1c(-c2nonc2N)nc2ccccc21`, for which the inhibition in test [1] is 2.22%; in test [2], 1.62%; in test [3], 14.6%; in test [4], 1.02%; in test [5], 7.36%; in [6], 2.66%. For the same compound, the inhibition worked out at 5.28% in test [7]; 3.32% in test [8]; 24% in test [9]; 3.21% in test [10]; 17.4% in test [11]; 1.47% in test [12]. Besides, the inhibition in test [13] was determined as 4.99%; in [14], 1.45%; in [15], 4.14%; in test [16], 3.53%; in test [17], 2.53%; in [18] it was 1.93%. The inhibition was found to be 3.93% in test [19] and 3.48% in [20].

As to `CCN(CC)S(=O)(=O)c1ccc(OC)c(Nc2ncc(-c3ccccc3)o2)c1`, the inhibition in test [1] amounted to 8.6%; in test [2], 1.08%; in [3], 10.9%; in test [4], 1.93%; in [5] it was 14.7%; in test [6], 1.64%. For the same compound, the inhibition was 6.15% in [7]; 0.34% in [8]; 2.7% in [9]; 0.79% in [10]; 3.89% in test [11]; 1.49% in test [12]. The inhibition in test [13] was 10.2%; in [14], 2.17%; in test [15], 17.8%; in [16], 2.31%; in [17], 1.02%; in test [18], -1.7%. Also, the inhibition in test [19] was -0.08%; in test [20] it was 1.68%.

For the compound `CC(C)COC(=O)c1ccc2c(c1)/C(=C/Nc1ccc(S(N)(=O)=O)cc1)C(=O)N2`, the inhibition turned out to be 11.4% in [1]; 11.9% in test [2]; 57% in test [3]; 12% in test [4]; 53.9% in test [5]; 1.28% in test [6]. The inhibition was 22.4% in test [7]; 34.8% in [8]; 80.6% in test [9]; 36.1% in test [10]; 82.7% in test [11]; -0.11% in test [12]. The inhibition in test [13] was 16.8%; in test [14] it was -0.32%; in test [15] it was 16.9%; in test [16], 0.47%; in test [17], 10.8%; in test [18], 2.73%. The inhibition in test [19] was found to be 31.3%; in [20], 1.07%.

As to `[O-][S+]1CCN(Cc2ccc(-c3ccc4ncnc(Nc5ccc(OCc6cccc(F)c6)c(Cl)c5)c4c3)o2)CC1`, the inhibition turned out to be 1.25% in [1]; 4.05% in test [2]; 3.96% in test [3]; 0.06% in test [4]; 1.57% in [5]; 4.92% in [6]. Further, the inhibition was 4.13% in test [7]; 3.26% in [8]; 5.28% in test [9]; 3.06% in [10]; 4.76% in test [11]; -2.75% in [12]. Also, the inhibition in [13] is 1.62%; in [14], 0.28%; in test [15] it was 0.6%; in [16], 3.35%; in [17], 1.33%; in test [18] it was 7.21%. Also, the inhibition in test [19] was 6.45%; in test [20], 5.68%.

`COc1ccc(CNC(=O)c2ccc(-c3cc(-c4nnc(C)o4)ccc3C)cc2)cc1`: the inhibition is 2.16% in test [1]; 1.08% in [2]; 1.05% in test [3]; 1.53% in test [4]; 2.22% in test [5]; 0.27% in test [6]. Further, the inhibition in test [7] stood at 1.42%; in [8], 5.61%; in test [9], 17.9%; in test [10], 5.31%; in test [11], 13.6%; in test [12] it was 5.43%. Moreover, the inhibition is 5.55% in test [13]; 7.2% in test [14]; 9.71% in [15]; -0.3% in [16]; 2.51% in [17]; 4.56% in test [18]. Also, the inhibition in [19] was -9.41%; in test [20], 1.8%.

Regarding `CC(=O)Nc1cccc(C#Cc2cncnc2Nc2ccc(OCc3cccc(F)c3)c(Cl)c2)c1`, the inhibition in test [1] is 0.73%; in test [2] it was -0.41%; in test [3] it was 1.4%; in test [4] it was 0.85%; in test [5], -0.33%; in [6], 3.61%. For the same compound, the inhibition was 1.41% in test [7]; 2.72% in test [8]; 5.35% in test [9]; 1.98% in test [10]; 4.53% in [11]; -1.76% in test [12]. Moreover, the inhibition in [13] was -0.76%; in test [14], 1.24%; in test [15] it was 4.47%; in test [16] it was 2.12%; in test [17], 3.22%; in [18], 2.93%. The inhibition in test [19] was 3.14%; in test [20], 2.14%.

As to `N#Cc1c(NC(=O)CN2CCOCC2)sc2c1CCCC2`, the inhibition came to 7.77% in [1]; 7.33% in [2]; 11% in [3]; 4.95% in test [4]; 8.26% in [5]; 1.96% in [6]. Further, the inhibition in test [7] is 4.75%; in test [8], 10.6%; in [9] it was 9.38%; in test [10], 11%; in [11] it was 7.42%; in test [12], 6.67%. Besides, the inhibition was 10.1% in [13]; 7.62% in test [14]; 6.09% in test [15]; 4.4% in test [16]; 9.83% in test [17]; 4.06% in test [18]. The inhibition in test [19] came to 4.79%; in [20] it was 3.09%.
